# Assay results reported in publication PMC5540273 (PLoS ONE, 2017).
# System: HIPK2
# Conditions: concentration: 1 μM, replicates: in singlicate; n = 1
# 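Further: KINOMEscan kinase panel screen.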
row,SMILES,%Inh [%]
1,COc1cccc(-c2cc(-c3c[nH]nc3-c3ccccn3)ccn2)c1 [GW680338],10
2,COc1cc2ncnc(Nc3ccc4nc(-c5ccccc5)[nH]c4c3)c2cc1OC.Cl [GW282450],0
3,COC(=O)c1c(-c2ccccc2)c2cc(C(=O)O)ccc2c(=O)n1Cc1ccccc1,0
4,Cc1cccc(-c2nc(Nc3ccncc3)c3ccccc3n2)n1 [GW855857],0
5,Cc1cccc(-c2nc(-c3ccc(S(C)(=O)=O)cc3)sc2-c2ccnc(NCCc3ccccc3)c2)c1,0
6,CN(C)CCN(C)C(=O)c1cc(-c2ccncc2)c(-c2ccc(Cl)c(O)c2)o1.Cl.Cl [SB-710397],0
7,Cc1nnc(-c2ccc3occ(-c4ccc(S(C)=O)cc4)c3c2)[nH]1 (stereo not drawn),84
8,COc1cc2nccc(Nc3ccc(NC(=O)c4ccc(C)cc4)c(O)c3)c2cc1OC.Cl [GW440132],0
9,Cc1cccc(-c2cc(Nc3ccncc3)c3ccccc3n2)n1 [GSK223675],0
10,Cn1ccc2ncnc(Oc3ccc(Nc4nc5ccccc5[nH]4)cc3)c21,0
11,Cc1cc(NCC(c2ccccc2)c2ccccc2)nc(NCc2ccc(C(F)(F)F)cc2)n1 [GW497681],0
12,Cc1cccc(-c2nc(C)cc(Nc3ccncc3)n2)n1 [GSK257997],0
13,Cl.c1ccc(-c2n[nH]cc2-c2ccnc(-c3ccc(CN4CCOCC4)cc3)c2)nc1 [GW776245],0
14,Cc1ccc(NC(=O)Nc2cc(C(C)(C)C)nn2-c2ccccc2)cc1 [GSK1014915],0
15,CC1=C(C(=O)Nc2cc3cn[nH]c3cc2F)C(c2ccc(C(F)(F)F)cc2)CC(=O)N1 (stereo not drawn) [GSK429286],0
16,Nc1nc(-c2nccs2)c(-c2ccnc3ccccc23)s1 [GW693542],0
17,COc1ccc(C2=C(Nc3cccc(C(=O)O)c3)C(=O)NC2=O)cc1 [SB-390765],16
18,O=C(O)COc1ncnc2cc(-c3ccc4[nH]ncc4c3)sc12,47
19,Cc1cccc(-c2nc(Nc3cccc(C(N)=O)c3)c3ccccc3n2)n1 [GW876019],43
20,CC(C)(C)c1ccc(C(=O)Nc2cn3cc(-c4cccnc4)ccc3n2)cc1,27
21,COc1ccccc1CNC(=O)c1cc(C(=O)c2ccccc2C)c[nH]1 [GSK364507],0
